From PubChem BioAssay
Sampled rows, rich in hits. Any-hit rate of the full collection: about 1.1%.
MEP2 TOR yeast = yeast TOR pathway MEP2-GFP modulation | GFP response vs DMSO, % at 10 µM | S. cerevisiae MEP2-GFP strain, flow cytometry GFP, 3 h; 100% = DMSO control level | 330,000 compounds, 0.51% hits;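 active = GFP response versus DMSO above a set limit, roughly screen mean plus 3 SD, cut at about 180% in these data; inconclusive = fewer than 70 cells counted for a yeast strain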;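 note: median GFP fluorescence of the barcode-gated MEP2-GFP cells per well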
CIT2 TOR yeast = modulators of TOR pathway CIT2-GFP in S. cerevisiae. 320,000 compounds, 0.065% hits. S. cerevisiae CIT2-GFP strain, flow cytometry, 3 h; 100 means same as DMSO wells. GFP response vs DMSO, % at 10 µM. AID 2029;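 active = GFP response relative to DMSO above a set limit, near the screen mean plus 3 SD, cut at about 150% in these data; inconclusive = Fewer than 70 cells measured for a yeast strain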;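 note: ratio of well median GFP fluorescence to mean of DMSO wells on the plate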
AGP1-GFP MLPCN = modulators of TOR pathway AGP1-GFP in S. cerevisiae. AID 2066. S. cerevisiae AGP1-GFP multiplex flow cytometry, 3 h; GFP as percent of DMSO wells. 320,000 compounds, 0.02% hits. GFP response vs DMSO, % at 10 µM;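 active = GFP response relative to DMSO above a set limit, near screen average plus 3 SD, cut at about 150% in these data; inconclusive = fewer than 70 cells counted for the yeast strain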;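 note: median GFP channel fluorescence of the gated AGP1 strain per well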
RPL19A TOR yeast = modulators of TOR pathway RPL19A-GFP in S. cerevisiae; AID 2025; percent response vs DMSO, % at 10 µM; S. cerevisiae RPL19A-GFP strain, flow cytometry, 3 h; active compounds read low; 330,000 compounds, 0.3% hits;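 active = percent response vs DMSO below 50%; inconclusive = fewer than 70 events counted for the yeast strain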;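 note: median channel GFP fluorescence of the barcoded RPL19A-GFP strain; ratio of sample median GFP to plate DMSO average so 100% = DMSO; lower means less RPL19A-GFP as with rapamycin TOR inhibition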
LAP4-GFP MLPCN = yeast TOR pathway LAP4-GFP modulation; S. cerevisiae LAP4-GFP multiplex, flow cytometry GFP, 3 h; median GFP as percent of DMSO wells; GFP response vs DMSO, % at 10 µM; 320,000 compounds, 0.34% hits; AID 2023;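 active = GFP response vs DMSO above a set limit, about the screen mean plus 3 SD, cut at about 150% in these data; inconclusive = under 70 cell events counted for the yeast strain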
VLA-4 inh = inhibition in a human VLA-4 binding assay; AID 2557; P13612; 330,000 compounds, 0.2% hits; VLA-4 expressing cells, ligand binding flow cytometry; inhibition, % (about 7 µM as worked out from the volumes in the protocol); in the data active = inhibition above about 50%
Starred values were filed as active, the others as inactive; ? = inconclusive; · = no result shown; [ ] = another dose, or the depositor's remark.

SMILES | MEP2 TOR yeast | CIT2 TOR yeast | AGP1-GFP MLPCN | RPL19A TOR yeast | LAP4-GFP MLPCN | VLA-4 inh
CC1(C)C(N(O)C(=O)Nc2ccc(Cl)cc2)N(c2ccc(Cl)cc2)C(=O)N1CC(=O)NN (configuration not stated) | 269.4*[may fluoresce violet] | ? | 23.3 | 62.3 | 102.7 | -2.4
Cc1ccccc1NC(=O)CSc1nnc(NC(=O)c2ccco2)s1 | 85.1 | 84.2 | 87.2 | 88.3 | 95.9 | 5.9
CNC(=O)N(O)C1N(/N=C/c2c(F)cccc2Cl)C(=S)SC1(C)C (configuration not stated) | 244.4*[may fluoresce violet] | ? | 15.4 | 55.6 | 72.3 | -1.7
Cc1cc(C)cc(C(=O)NCCCN2CCOCC2)c1 | 93.4 | 92.4 | 85.8 | 90.9 | 82.0 | 9.3
COc1cccc(CN(C)C(=O)C(Cc2ccccc2)NC(=O)c2ccccc2)c1OC (configuration not stated) | 98.8 | 91.7 | 100.9 | 97.2 | 99.6 | -1.9
CN1/C(=C\C(=O)c2cccnc2)C(C)(C)c2ccccc21 | 100.2 | 100.7 | 89.7 | 98.2 | 101.9 | 4.8
Cc1cc(C(=O)CCC(=O)NCc2ccccc2F)c(C)s1 | 99.7 | 94.9 | 99.5 | 100.4 | 103.0 | 1.0
O=C(CCl)c1ccc2c(c1)CCN2C(=O)C1CCCCC1 | 112.7 | 109.7 | 108.2 | 106.8 | 100.9 | 25.0
O=C(CN1C(=O)C2CC=CCC2C1=O)Nc1nnc(SCc2ccc(Cl)cc2)s1 (configuration not stated) | ? | ? | · | 14.8*[may fluoresce violet] | 102.9 | 3.8
Cc1cccc(NC(=O)/C(C#N)=C/c2ccccc2Cl)n1 | 95.3 | 94.1 | 83.8 | 90.1 | 164.1* | 13.1
O=C(NC(=S)Nc1ccccc1)c1cccs1 | 104.2 | 83.5 | 87.1 | 100.4 | 104.0 | 6.7
COc1ccc(NC2CCCN(C(=O)c3ccc4nc(C)c(C)nc4c3)C2)cc1OC (configuration not stated) | 105.6 | 110.8 | 111.8 | 107.4 | 99.1 | -0.4
CC(=O)N1CCN(S(=O)(=O)c2cccc(C(=O)NCc3ccc(F)cc3)c2)CC1 | 101.6 | 97.7 | 96.3 | 97.2 | 95.0 | -0.1
COC(=O)Cc1n[nH]c(=O)c2ccccc12 | 299.3*[may fluoresce violet] | ? | ? | 61.0 | 75.5 | 12.7
Cc1ccc(-n2nc3c(N4CCC(C(=O)N5CCC(C(N)=O)CC5)CC4)nnc(C)c3c2C)cc1 | 103.2 | 101.5 | 96.7 | 97.2 | 91.3 | 23.7
O=C(NCc1ccccc1)N1CCC(CO)(CCc2ccccc2)CC1 | 109.0 | 112.7 | 117.1 | 99.5 | 121.1 | 4.9
COc1cccc(N2CCN(S(=O)(=O)c3ccc4nc(-c5ccccc5)[nH]c4c3)CC2)c1 | 276.9*[may fluoresce violet] | ? | 30.1 | · | 90.5 | 2.5
O=S(=O)(c1ccc(Oc2ccc(-c3nnco3)cc2)nc1)N1CCC(Cc2ccccc2)CC1 | 222.0*[may fluoresce violet] | ? | ? | 26.7*[may fluoresce violet] | 80.4 | 5.8
CC1COC(=O)C(NNc2ccc(Cl)c(Cl)c2)=N1 (configuration not stated) | 98.3 | 111.4 | 96.7 | 101.2 | 89.7 | -24.0
CC(=O)c1ccccc1Oc1ncnc(N)c1[N+](=O)[O-] | 100.2 | 109.3 | 98.5 | 100.0 | 85.6 | 5.3
Cc1cccc(N2CCN(C(=O)c3cc(S(=O)(=O)N4CCOCC4)cn3C)CC2C)c1 (configuration not stated) | 99.8 | 97.3 | 104.2 | 99.0 | 100.6 | 17.8
COc1ccccc1CNC(=O)c1cnccn1 | 185.6*[may fluoresce violet] | ? | ? | 29.2*[may fluoresce violet] | 102.7 | 0.3
CCN1C(=O)C(=O)N(CC(=O)N2CCC(C)Sc3ccccc32)C1=O (configuration not stated) | 92.0 | 95.5 | 95.2 | 93.3 | 88.4 | 5.7
CCc1ccccc1NC(=O)C1CCCN(c2nccc(C)n2)C1 (configuration not stated) | ? | ? | ? | 25.1*[may fluoresce violet] | 62.0 | 47.3
CCN(CC)CCN(CC(=O)N(C1CCCCC1)C1CCCCC1)C(=O)c1ccco1 | 226.1*[may fluoresce violet] | ? | 18.2 | 77.3 | 71.9 | 3.4
SMILES | MEP2 TOR yeast | CIT2 TOR yeast | AGP1-GFP MLPCN | RPL19A TOR yeast | LAP4-GFP MLPCN | VLA-4 inh
CCC(=O)Nc1cc2c(cc1C(=O)CC)OCCO2 | 200.3*[may fluoresce violet] | ? | ? | 42.2*[may fluoresce violet] | 96.8 | -2.7
Cc1cc(C(=O)NNC(=O)c2c(-c3c(Cl)cccc3Cl)noc2C)no1 | 105.7 | 150.4*[may fluoresce green] | 114.0 | 92.3 | 103.1 | -0.5
C=CCn1c(C)nnc1SCC(=O)Nc1nccs1 | 102.3 | 108.8 | 101.1 | 100.7 | 108.8 | -5.0
CCC(=O)Nc1nc2cc(OC)ccc2s1 | 268.9*[may fluoresce violet] | ? | ? | 15.3*[may fluoresce violet] | 96.5 | 9.7
N#C/C(=C\c1c(N2CCCCCC2)nc2ccccn2c1=O)C(=O)NC1CCS(=O)(=O)C1 (configuration not stated) | 181.0* | 106.4 | 100.7 | 105.0 | 118.8 | 8.5
Cc1cc(C)nc(NC(=S)NC(=O)c2ccccc2F)n1 | 94.7 | 90.0 | 101.4 | 93.9 | 110.5 | -0.2
Cc1cc(NC(=O)c2cccc(S(=O)(=O)N3CCOCC3)c2)no1 | 536.3*[may fluoresce violet] | ? | · | 39.7*[may fluoresce violet] | 105.5 | -0.7
O=C(c1ccccc1)c1c(-c2ccccc2)[nH]n(-c2ccccc2)c(=O)c1=O | 98.8 | 92.5 | 101.8 | 101.6 | 95.1 | -7.0
COc1cc(C(=O)ON=C2C3CC4CC(C3)CC2C4)cc(OC)c1OC | 106.6 | 179.8* | 51.6 | 91.3 | 154.5* | 1.3
NC(=O)C1CCN(C(=O)CCCCCn2c(=O)[nH]c3ccsc3c2=O)CC1 | 222.0*[may fluoresce violet] | ? | ? | 22.3*[may fluoresce violet] | 82.6 | 0.3
CCOC(=O)c1ccc(NC(=O)c2ccc3c(c2)C(=O)N(Cc2cccnc2)C3=O)cc1 | 92.5 | 86.8 | 125.5 | 83.9 | 168.2* | 3.0
CC(NC(=O)c1ccco1)C(=O)N1CCN(c2cccc(C(F)(F)F)c2)CC1 (configuration not stated) | 102.2 | 101.7 | 91.2 | 100.2 | 101.1 | 9.0
CCOC(=O)COc1ccc2c(c1)C(=O)CC1(CCN(C(C)=O)CC1)O2 | 94.4 | 97.5 | 97.5 | 94.7 | 97.6 | 6.7
Cc1cccc(C)c1NC(=O)CNC(=O)C1CCCN(C(=O)c2ccc(Cl)cc2)C1 (configuration not stated) | 108.0 | 102.9 | 109.4 | 103.4 | 108.4 | 3.3
COC(=O)c1cn(NC(=O)c2ccc([N+](=O)[O-])cc2Cl)c(=O)c2ccccc12 | 97.8 | 99.3 | 105.2 | 101.4 | 106.0 | 1.1
CCC(=O)N1CCc2cc(Br)cc(S(=O)(=O)N3CCCC(C(=O)NC(C)(C)C)C3)c21 (configuration not stated) | 326.3*[may fluoresce violet] | ? | 15.2 | 53.0 | 74.4 | -8.3
CCCN1CCN(C(=O)c2oc3ccccc3c2NC(=O)COc2ccc(OC)cc2)CC1 | 101.7 | 77.4 | 25.6 | 31.3* | 79.7 | -9.4
C=CCOc1ccc(C2OC34CCCCC3C(C#N)(C#N)C2(C#N)C(=N)O4)cc1 (configuration not stated) | 567.6*[may fluoresce violet] | ? | · | 35.1*[may fluoresce violet] | 119.6 | -12.5
COc1ccc(CN(C(=O)Cc2c[nH]c3ccccc23)C(C(=O)NC2CCCCC2)c2ccc(C)o2)cc1 (configuration not stated) | 94.1 | 105.4 | 104.9 | 98.0 | 100.3 | 7.1
